Laboratory results taken from the supplement of paper PMC9694430.

Tested on: LOC_OS01G13800-cb001
Assay: thermal shift delta Tm vs DMSO control; higher = stronger stabilization (binding)
Conditions: 12.5 µM; protein concentration 2 µM
Summary of the method: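 Rice kinase domain constructs were expressed in E. coli, purified, and tested by differential scanning fluorimetry with compound added in DMSO. Each well of a 96-well plate held 19.5 μl of 2 μM kinase in 100 mM potassium phosphate pH 7.5, 150 mM NaCl, 10% glycerol and 5 × SYPRO Orange, and fluorescence was read from 25°C to 95°C at 0.05°C/s. The melting temperature shift is the mean of triplicates, taken against protein with DMSO alone after Boltzmann fitting.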

SMILES	thermal shift delta Tm [°C]
CCOc1cc2ncc(C#N)c(Nc3ccc(OCc4ccccn4)c(Cl)c3)c2cc1NC(=O)/C=C/CN(C)C [Neratinib (HKI-272)]	0.47
COc1cc2nccc(Oc3ccc(NC(=O)Nc4cc(C)on4)c(Cl)c3)c2cc1OC [Tivozanib (AV-951)]	0.05
O=C1NC(=O)C(c2ccccc2[N+](=O)[O-])=C1Nc1ccc(O)c(Cl)c1	0.72
Cc1c(C(=O)N2CCOc3ccc(-c4ccc(N)nc4)cc3C2)ccc(S(C)(=O)=O)c1F	0.06
Cn1nccc1Nc1nccc(-c2ccn([C@H](CO)c3ccc(Cl)c(F)c3)c(=O)c2)n1	-0.2
COc1cc2c(N3CCN(C(=O)Nc4ccc(OC(C)C)cc4)CC3)ncnc2cc1OCCCN1CCCCC1 [Tandutinib (MLN518)]	0.92
C[C@@H]1COCCN1c1cc(=O)n2c(n1)N(Cc1cncc(Cl)c1)[C@H](C(F)(F)F)CC2	1.15
COc1ccc(F)c(F)c1C(=O)c1cnc(NC2CCN(S(C)(=O)=O)CC2)nc1N	-0.08
O=C(NCc1ccccc1)c1csc(Nc2ccncn2)n1 [Thiazovivin]	1.01
CCN(CC)CCCCNc1ncc2cc(-c3cc(OC)cc(OC)c3)c(NC(=O)NC(C)(C)C)nc2n1	0.29
O=c1cc(N2CCOCC2)oc2c(-c3ccc4c(c3)OCCO4)csc12	-0.36
Nc1ccc(C(=O)Nc2cccc(-c3nc(N4CCOCC4)c4oc5ncccc5c4n3)c2)cn1	0.49
O=C(NC[C@H](O)CO)c1ccncc1Nc1ccc(I)cc1F	0.34
CCOc1cc2ncc(C#N)c(Nc3ccc(F)c(Cl)c3)c2cc1NC(=O)/C=C/CN(C)C [Pelitinib (EKB-569)]	0.55
COc1cc2ncnc(Nc3ccc(Cl)cc3F)c2cc1OC	0.26
Cc1cc(Nc2ncnc3ccc(NC4=NC(C)(C)CO4)cc23)ccc1Oc1ccn2ncnc2c1 [Irbinitinib (ARRY-380, ONT-380)]	-0.06
CC1(C)CNc2cc(NC(=O)c3cccnc3NCc3ccncc3)ccc21 [Motesanib Diphosphate (AMG-706)]	0.38
COC(=O)Nc1ccc(-c2nc(N3CCOCC3)c3cnn(C4CCN(C(=O)OC)CC4)c3n2)cc1	0.44
COc1cc(C(=O)N2CCC(N3CCN(C)CC3)CC2)ccc1Nc1ncc2c(n1)N(C)c1ccccc1C(=O)N2C	0.41

SMILES	thermal shift delta Tm [°C]
C=C(C)[C@@H]1CC[C@]2(C)CC[C@]3(C)[C@H](CC[C@@H]4[C@@]5(C)CC[C@H](O)C(C)(C)[C@@H]5CC[C@]43C)[C@@H]12 [Lupeol]	0.74
Oc1cccc(-c2nc(N3CCOCC3)c3oc4ncccc4c3n2)c1	0.75
CCn1c(N)c(C(=O)NC)c(=O)c2ccc(C#CC(C)(O)COC)nc21 (configuration not stated)	-0.17
CCOc1cc(C(=O)N2CCC(N3CCN(C)CC3)CC2)ccc1Nc1ncc2c(n1)N(C1CCCC1)c1ccccc1C(=O)N2C	-0.42
Cc1ccc(NC(=O)c2cccc(C(C)(C)C#N)c2)cc1Nc1ccc2ncn(C)c(=O)c2c1	0.2
Nc1ccc(-c2ccc3ncc4ccc(=O)n(-c5cccc(C(F)(F)F)c5)c4c3c2)cn1 [Torin 2]	-0.87
CCN(CC)CCCC(C)Nc1ccnc2cc(Cl)ccc12 (configuration not stated) [Chloroquine Phosphate]	0.44
C[C@@H](N)[C@H]1CC[C@H](C(=O)Nc2ccncc2)CC1	0.65
COc1cc(N2CCC(N(C)C)CC2)ccc1Nc1ncc(Cl)c(Nc2ccccc2P(C)(C)=O)n1	-0.94
CCCS(=O)(=O)Nc1ccc(F)c(C(=O)c2c[nH]c3ncc(-c4ccc(Cl)cc4)cc23)c1F [Vemurafenib (PLX4032, RG7204)]	1.27
CO[C@H]1C[C@@H]2CC[C@@H](C)[C@@](O)(O2)C(=O)C(=O)N2CCCC[C@H]2C(=O)O[C@H]([C@H](C)C[C@@H]2CC[C@@H](OCCO)[C@H](OC)C2)CC(=O)[C@H](C)/C=C(\C)[C@@H](O)[C@@H](OC)C(=O)[C@H](C)C[C@H](C)/C=C/C=C/C=C/1C [Everolimus (RAD001)]	0.16
COc1ccc(S(=O)(=O)N(CCO)c2ccccc2CN(C)C/C=C/c2ccc(Cl)cc2)cc1 [KN-93 Phosphate]	-0.08
CN(C[C@@H]1COCCO1)S(=O)(=O)Nc1ccc2ccc3ncc(-c4cnn(C)c4)cc3c(=O)c2c1	-0.75
COc1ccc(CCNCc2ccc(OCc3ccc(Cl)nc3)c(OC)c2)cc1OC	0.46
Clc1ccc(C2(c3ccc(-c4cn[nH]c4)cc3)CCNCC2)cc1	0.44
CN(C)Cc1cccc(N/C(=C2\C(=O)Nc3cc(C(N)=O)ccc32)c2ccccc2)c1	-0.09
CC[C@H](CO)Nc1nc(NCc2ccccc2)c2ncn(C(C)C)c2n1 [Roscovitine (Seliciclib,CYC202)]	0.22
Cc1cc(Nc2cc(N3CCN(C)CC3)nc(/C=C/c3ccccc3)n2)n[nH]1	-0.23
